Screening results from PubChem BioAssay.
VP16 counter – counter-screen for ROR gamma inhibitors: Gal4-VP16 reporter; AID 2546; Potency, µM (series often up to 53.6 µM), inactives show at the top dose activity, negative = inhibition, actives largely listed as inhibitors; hit rate 3.5% among 310,000; Drosophila S2 Gal4-VP16 UAS-luciferase, luminescence, 20 h;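 also: Gal4-VP16 expression switched on by copper sulfate through the metallothionein promoter; nearly all actives have a fitted effect of over 50% in size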
Sfp inh – blocks B. subtilis Sfp PPTase activity | Biochemical Sfp PPTase activity, qHTS | Q9F4F7 | hit rate 3.5% among 310,000 | AID 1490 | Potency, µM, for the others: largest response in the series, negative = inhibition, actives largely listed as inhibitors;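 also: the enzyme is Sfp with the accession as filed and its product quenches rhodamine fluorescence; 0% = enzyme reaction without inhibitor and -100% = no enzyme wells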
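Compounds were incubated with enzyme (final 15 nM) for 15 min at room temperature before substrate addition started the reaction. Fluorescence at 525 nm excitation, 598 nm emission was recorded immediately and after 30 minutes.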
RORg inh – ROR gamma (mouse) transcription inhibition | Drosophila S2 Gal4-RORgamma UAS-luciferase reporter, 20 h | Potency, µM (top dose mostly 53.6 µM), inactives show at the highest dose activity change, negative = inhibition, hits mostly inhibitors | hit rate 5.4% among 310,000; also: nearly all actives have a fitted effect of over 60% in size
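In this cell-based reporter format, copper sulfate (700 uM final) drives Gal4–ROR gamma fusion expression from a metallothionein promoter in Drosophila Schneider cells; compounds preincubated 1 hr, reporter read after 20 hr at ambient temperature.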
PLK1 PBD inh – inhibitors of human PLK1 polo-box domain binding; P53350; Plk1 PBD binding of FITC phosphopeptide, fluorescence polarization; Potency, µM, for inactives: max response, negative = inhibition, usual class: inhibitors; hit rate 2.8% among 360,000; AID 720504; also: series mostly up to about 57 µM; nearly all actives have a fitted effect of over 65% in size
ALDH1A1 inh – blocks purified human ALDH1A1 activity | Purified ALDH1A1, NADH fluorescence, propionaldehyde substrate | P00352 | hit rate 7.3% among 220,000 | Potency, µM (titrated, usually from 75.3 µM), inactives show at the highest dose activity, negative = inhibition, hits mostly inhibitors; active = well fitted inhibition curve with a large enough effect, not every such curve was filed as active; inconclusive = small, poorly fitted or top-dose-only effect, or another doubt; inactive = no such curve, though single readings can be large or run the other way;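 also: plate controls were no enzyme wells and a reference inhibitor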
Target sequence (P00352 whole entry, looked up): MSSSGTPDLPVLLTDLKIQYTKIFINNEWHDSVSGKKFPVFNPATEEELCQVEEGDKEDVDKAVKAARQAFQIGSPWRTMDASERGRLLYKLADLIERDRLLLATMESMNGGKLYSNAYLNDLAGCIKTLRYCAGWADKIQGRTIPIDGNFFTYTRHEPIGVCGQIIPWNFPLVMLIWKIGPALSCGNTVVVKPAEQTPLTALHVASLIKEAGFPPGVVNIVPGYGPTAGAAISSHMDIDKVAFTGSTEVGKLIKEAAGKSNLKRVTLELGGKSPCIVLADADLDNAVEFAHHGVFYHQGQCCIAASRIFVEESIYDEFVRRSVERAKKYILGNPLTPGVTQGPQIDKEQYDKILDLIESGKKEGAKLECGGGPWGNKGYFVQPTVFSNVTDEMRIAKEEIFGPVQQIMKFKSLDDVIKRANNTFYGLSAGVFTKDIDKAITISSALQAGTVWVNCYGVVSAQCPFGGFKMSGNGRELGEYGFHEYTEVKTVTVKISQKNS
* marks the source's active call; other numbers are inactive results; u = inconclusive; x = no result given; [ ] = remark or other dose. The list is not random: actives were taken first. Their share in the collection is about 12%. Unless noted, calls follow the shape of the dose curve; as a rule, active = well fitted curve in the direction sought with a large enough effect; inconclusive = small, poorly fitted or top-dose-only effect, or another doubt; inactive = no such curve, though single readings can be large; an effect the other way counts as inactive or inconclusive. Unless noted, % is scaled to controls: 0 for no effect and ±100 for the full control effect; potency is read from the fitted curve at half-maximal effect.

SMILES	VP16 counter	Sfp inh	RORg inh	PLK1 PBD inh	ALDH1A1 inh
COc1ccc(C(=O)C2CCCN(C(=O)c3noc4c3CCCC4)C2)cc1F (configuration not stated)	-18%	-4%	38%	5%	3.5µM*
CCOC(=O)c1nnc(-c2ccc(C)cc2)nc1Sc1ccc(Cl)cc1	-5%	-4%	3%	-10%	3%
Cc1ccc(NC(=O)C2COc3ccccc3O2)c(C)c1 (configuration not stated)	6%	12%	8%	-8%	x
CCc1nc(SCC(=O)NCCc2ccccc2)c2oc3ccccc3c2n1	1%	-8%	-37%	0%	-4%
O=C(O)c1ccc(NC2=Nc3cccc4cccc2c34)cc1	29%	-16%	34%	38µM*	x
O=C(Nc1ccc(F)cc1)NC1CCN(Cc2ccccc2)CC1	-5%	30%	3%	-4%	2%
CCCCN(CC)Cc1ccc(CNC(=O)Nc2ccc(F)cc2)o1	-1%	-3%	-5%	-2%	-1%
CCCC(C)NC(=S)Nc1cc(C)cc(C)c1 (configuration not stated)	6.3µM*	23%	1.4µM*	-9%	12%
COc1ccc(/C=C2\CN(Cc3ccccc3)C/C(=C\c3ccc(OC)c(O)c3)C2=O)cc1O	u	-18%	16µM*	-16%	x
CC1CC=CC2C1C(=O)N(Cc1ccccc1)C2c1ccc(F)c(/C=C/c2ccccc2)c1 (configuration not stated)	6%	-13%	2%	x	x
O=[N+]([O-])c1ccc(CN2CC(N3CCN(CC4CC4)CC3)CS2(=O)=O)cc1 (configuration not stated)	x	x	x	1%	x
O=C(CSc1ccc(S(=O)(=O)N2CCOCC2)cn1)Nc1ccc(F)c(F)c1	x	x	x	-10%	x
Cc1cccc(C)c1OCC1CNC(=O)O1 (configuration not stated)	-3%	17%	-29%	27µM*	x
COc1cccc(Cn2c(=O)c(C)nc3cnc(N4CCOCC4)nc32)c1	-8%	11%	-16%	x	u
COC(=O)c1cc(NC(=O)Cc2ccc(OC)c(OC)c2)cc(C(=O)OC)c1	-16%	-1%	3%	27µM*	-3%
COc1ccc(CNS(=O)(=O)c2ccc3c(c2)CCN3C(=O)C2CC2)cc1	16µM*	2%	-8%	-3%	11%
COCCn1c(=O)c(-c2ccccc2)nc2cnc(Oc3ccccc3)nc21	8%	-73%	14%	x	u
N#CCC(=O)Nc1ccc(C(=O)OCC(=O)c2ccc3c(c2)NC(=O)CO3)cc1	x	x	x	-18%	x
CCc1ccc(Nc2n[n+](-c3ccccc3)c(-c3c(Cl)cccc3Cl)s2)cc1	u	71µM*	11µM*	-19%	x
S=c1[nH]c2ccccc2n1CCOc1ccccc1	2.8µM*	89µM*	-15%[1.91 µM]	19µM*	x
COCCNC(=O)C1(C)CCCN(Cc2csc(-c3ccc(Cl)cc3)n2)C1 (configuration not stated)	x	x	x	-3%	x
Cc1nn(-c2ccc(F)cc2)c(Cl)c1/C=N/NC(=O)c1cccs1	-18%	-23%	u	0%	18%
COc1cccc(NC(=O)CN2CCN(S(=O)(=O)c3ccc(C(C)C)cc3)CC2)c1	-2%	-2%	42%	30µM*	22µM*
CCCCC/C=C\C/C=C\CCCCCCCCCC(=O)NCCCC(=O)O	-2%	27%	19%	x	-1%
COc1ccc2c(c1)C(=O)[C@H](OC(=O)NCc1ccc3c(c1)OCO3)[C@@H](c1ccc(OC)c(Br)c1)O2	3%	5%	-10%	x	6%
SMILES	VP16 counter	Sfp inh	RORg inh	PLK1 PBD inh	ALDH1A1 inh
CC(C)NC1=C(Cl)C(=O)c2ccccc2C1=O	u	0%	u	-17%	u
CC(C)(C)c1ccc(C(=O)N2CCC(=O)N(C(COCc3ccccc3)Cc3ccccc3)CC2)cc1 (configuration not stated)	14µM*	-11%	22%	3%	u
CC(=O)c1ccc(-c2ccc(-c3cc(=O)oc4c(C(C)C)ccc(C)c34)cc2)cc1	11µM*	-7%	u	-16%	11%
COc1cc(C/C=C\c2ccccc2)c(OC)cc1O	u	45µM*	u	x	25µM*
O=C(O)C(c1ccccc1)C1(O)CC2CCC1C2 (configuration not stated)	x	x	x	-2%	x
O=C(Nc1ccccc1C(=O)N1CCCC1)c1ccc(Cl)cc1Cl	1%	7%	-12%	-15%	x
